Measurements reported in the supplement of paper PMC4723716.
Several values for one entry are separate records, joined by “and”; a condition that tells them apart may be missing. Identical values can stand only once. ± gives the uncertainty stated by the source. In all, about 9,900 compounds were measured (“viability index relative to DMSO control”: median about 1, lowest 2% from about 0.85 on). The list comes from a sample in which the lowest values are over-represented; it also holds similar structures and randomly drawn compounds.

Tested on: Plasmodium falciparum NF54 stage V gametocytes
Experiment: viability index relative to DMSO control (fraction); higher = less gametocyte killing
Conditions: 2.5 µM, incubation time: 72 h
Experimental: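 Broad DOS informer set and blood-stage-active DOS compounds screened in duplicate at 2.5 µM against P. falciparum NF54 stage V gametocytes with the serum-free one-step SaLSSA (1536-well): 72 h at 37 °C under low oxygen, then saponin lysis and MitoTracker Red CMXRos staining, with high-content imaging. Viability index = viable-object count divided by the plate mean of DMSO wells (0 = killed, about 1 = inactive).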

[1] = library set: Broad Institute DOS

Row | SMILES | viability index [1] | viability index (library set: Broad Institute Blood Stage)
1 | C[C@@H]1CN([C@@H](C)CO)C(=O)c2cc(NC(=O)CCC(F)(F)F)ccc2O[C@@H](C)CCCCO[C@@H]1CN(C)C(=O)Nc1cccc2ccccc12 | 0.734 ± 0.082 | 
2 | Cc1cccc(-c2ccc([C@H]3[C@@H]4CN(Cc5cccc(F)c5)C[C@H]3N4)cc2)c1 | 1.053 ± 0.0043 | 
3 | CO[C@@H]1CN(C)C(=O)c2ccc(NC(=O)NC(C)C)cc2OC[C@@H](C)N(Cc2ccc(-c3ccccn3)cc2)C[C@H]1C | 1.03 ± 0.023 | 
4 | COc1ccc2c3c([C@H](CO)N(C[C@]33CN(C3)C(=O)CC3CC3)C(=O)C3CCCC3)n(C)c2c1 | 0.897 ± 0.036 | 
5 | NCC[C@H]1CC[C@H](NS(=O)(=O)c2ccc(Cl)cc2)[C@H](CO)O1 | 0.803 and 1.11 | 
6 | CN1C[C@@H](O)COC[C@H]2O[C@H](CC(=O)NC3CCCC3)CC[C@@H]21 | 1.05 ± 0.064 | 
7 | O=C1CCC(=O)N[C@@H](c2ccccc2)C/C=C\CCN1 | 1.01 ± 0.087 | 
8 | C[C@@H]1CN([C@@H](C)CO)C(=O)c2cccc(NC(=O)c3ccc(-c4nccs4)cc3)c2O[C@@H]1CN(C)C(=O)Nc1ccc(C(F)(F)F)cc1 | 0.556 ± 0.084 | 
9 | O=C(c1cnccn1)N1CC(=O)N2[C@@H](CO)[C@H](c3ccc(-c4cccc(F)c4)cc3)[C@@H]2C1 | 1 ± 0.049 | 
10 | C[C@H]1CN([C@@H](C)CO)C(=O)c2c(c3ccccc3n2C)-c2ccccc2CO[C@H]1CN(C)C | 1.04 ± 0.052 | 
11 | COc1cccc(-c2ccc([C@H]3[C@H]4CNC[C@@H]3N4CC3CCCCC3)cc2)c1 | 0.963 ± 0.029 | 
12 | C[C@H]1CN([C@@H](C)CO)C(=O)c2c(c3ccccc3n2C)-c2ccccc2CO[C@H]1CN(C)S(=O)(=O)c1ccc(F)cc1 |  | 0.929 ± 0.041
13 | O=C(C[C@H]1C=C[C@@H](NC(=O)c2ccncc2)[C@@H](CO)O1)NCC1CC1 | 1.08 ± 0.03 | 
14 | CN(C)C(=O)c1cccc(-c2ccc3c(c2)[C@@H]2[C@@H](CCN2Cc2nccs2)[C@@H](CO)N3)c1 | 0.785 ± 0.07 | 
15 | C[C@H](CO)N1C[C@H](C)[C@@H](CN(C)Cc2cccc3c2OCCCO3)OCc2ccccc2-c2ccccc2C1=O | 1.06 ± 0.093 | 
16 | COc1ccc(S(=O)(=O)Nc2ccc3c(c2)C(=O)N([C@H](C)CO)C[C@@H](C)[C@H](CN(C)S(=O)(=O)c2ccc(Cl)cc2)OCCCC[C@H](C)O3)cc1 | 0.823 ± 0.033 | 
17 | CN1c2ccc(-c3ccc(F)cc3)cc2[C@@H]2[C@@H](CCN2C(=O)Cc2cccnc2)[C@@H]1CO | 1.09 ± 0.061 | 
18 | C[C@@H]1CN([C@H](C)CO)C(=O)Cc2cc(NC(=O)Nc3ccc(F)cc3)ccc2O[C@H]1CN(C)S(C)(=O)=O | 0.939 ± 0.16 | 
19 | COc1ccc(C(=O)Nc2ccc3c(c2)C(=O)N(C)[C@H]2CC[C@H](CC(=O)NCC4CC4)O[C@H]2CO3)cc1 | 0.823 ± 0.15 | 
20 | COc1cccc(S(=O)(=O)N[C@H]2CC[C@@H](CC(=O)NC3Cc4ccccc4C3)O[C@@H]2CO)c1 | 0.999 ± 0.044 | 
21 | O=C(C1CCC1)N1C[C@@H]2N[C@H](C1)[C@H]2c1ccc(/C=C/c2ccccc2)cc1 | 1.02 ± 0.042 | 
22 | Cc1cccc(-c2ccc([C@@H]3[C@@H]4CN(C(=O)c5ccncc5)C[C@H]3N4)cc2)c1 | 1.09 ± 0.12 | 

Row | SMILES | viability index [1] | viability index (library set: Broad Institute Blood Stage)
23 | Fc1cccc(-c2ccc([C@H]3[C@H]4CNC[C@@H]3N4CC3CCOCC3)cc2)c1 | 1.02 ± 0.0019 | 
24 | COCC(=O)N1[C@@H]2CN(C)c3ccccc3[C@@H]2[C@@H]1CO | 1.05 ± 0.034 | 
25 | CO[C@@H](CN(C)Cc1nccs1)[C@@H](C)CN([C@@H](C)CO)S(=O)(=O)c1ccc(F)cc1 | 1.04 ± 0.0028 | 
26 | O=S(=O)(c1ccccc1)N1CCCCN2[C@@H](CO)[C@@H](c3ccc(C#CC4CCCC4)cc3)[C@@H]2C1 | 0.8429 ± 0.006 | 
27 | COc1ccc(-c2ccccc2[C@@H]2[C@@H](CO)N(C(=O)C3CCC3)[C@H]2C#N)cc1 | 1.17 ± 0.15 | 
28 | CN(C)C(=O)c1cccc(-c2ccc3c(c2)[C@H]2[C@H](CCN2Cc2nccs2)[C@@H](CO)N3)c1 | 1.18 ± 0.023 | 
29 | COc1cccc(C#Cc2ccc([C@H]3[C@H](CO)N4C(=O)CN(C(=O)Cc5cccnc5)C[C@@H]34)cc2)c1 | 0.945 ± 0.048 | 
30 | CO[C@H](CN(C)S(=O)(=O)c1ccc(C)cc1)[C@H](C)CN(C(=O)Nc1ccccc1F)[C@@H](C)CO | 0.986 ± 0.025 | 
31 | COc1ccc(S(=O)(=O)N(C)C[C@H]2OCCCC[C@H](C)Oc3ccc(NC(=O)Cc4ccccc4)cc3C(=O)N([C@H](C)CO)C[C@@H]2C)cc1 | 0.994 ± 0.022 | 
32 | COc1ccccc1NC(=O)N1C[C@@H]2N[C@H](C1)[C@@H]2c1ccc(/C=C/c2ccccc2)cc1 | 0.571 ± 0.027 | 
33 | CCCC(=O)N1C[C@@]2(C1)CN([C@@H](CO)c1c2c2ccc(OC)cc2n1C)C(=O)Nc1cccc(F)c1 | 0.997 ± 0.13 | 
34 | COc1ccc2c3c([C@@H](CO)NC[C@]33CN(Cc4ccc(cc4)-c4ccccn4)C3)n(C)c2c1 | 0.997 ± 0.019 | 
35 | C[C@H](CO)N1C[C@H](C)[C@H](CN(C)C(=O)NC2CCCCC2)Oc2ncc(-c3cccc(F)c3)cc2C1=O | 1.01 ± 0.084 | 
36 | O=C(C[C@H]1CC[C@H](NC(=O)C2CC2)[C@H](CO)O1)Nc1ccccc1 | 0.992 ± 0.033 | 
37 | COc1ccc2c3c([nH]c2c1)[C@H](CO)N(C[C@]31CN(CC2CC2)C1)C(=O)CN(C)C | 1.07 ± 0.032 | 
38 | N#Cc1cccc(-c2ccc3c(c2)[C@H]2[C@H](CCN2S(=O)(=O)c2ccc(F)cc2)[C@H](CO)N3)c1 | 1.09 ± 0.017 | 
39 | C/C=C/c1ccc2c(c1)[C@@H]1[C@@H](CCN1C(=O)C1CCCC1)[C@H](CO)N2 | 1.06 ± 0.045 | 
40 | COc1ccc(NC(=O)N(C)C[C@H]2Oc3c(NC(=O)CCCCCC(=O)Nc4ccccc4N)cccc3C(=O)N([C@H](C)CO)C[C@H]2C)cc1 | 0.62 ± 0.082 | 
41 | O=C(CC1CC1)N1CC(=O)N2[C@H](C1)[C@H](c1ccc(C#Cc3cccc(F)c3)cc1)[C@@H]2CO | 0.974 ± 0.063 | 
42 | COc1ccc(S(=O)(=O)N(C)C[C@H]2Oc3c(NC(=O)c4nc5ccccc5s4)cccc3C(=O)N([C@H](C)CO)C[C@H]2C)cc1 | 1.03 ± 0.022 | 
43 | COc1ccc2c3c([C@H](CO)N(CC4CC4)C[C@]33CCN(CC3)C(=O)NC3CCCC3)n(C)c2c1 | 0.955 ± 0.05 | 
44 | NCC[C@@H]1CC[C@@H](NS(=O)(=O)c2ccc(Cl)cc2)[C@@H](CO)O1 | 1.02 and 1.13 | 
